Screening results deposited in PubChem by National Center for Advancing Translational Sciences (NCATS).
Only some compounds are listed: those with a hit (about 19% of all), similar ones and a draw of the others.
IL1B secr inh = qHTS for Inhibitors of Inflammasome Signaling: IL-1-beta AlphaLISA Primary Screen. activity change, % at 57.5 µM. THP-1 LPS/ATP IL-1B secretion, AlphaLISA, 16 h; stronger effect = lower value. 360,000 compounds, 4.7% hits; in the data active = activity change below about -50%; inconclusive = mostly about -30% to -49%
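THP-1 cells pretreated 1 hr with compounds (up to 57.5 uM final), then stimulated with LPS (250 ng/mL final) plus ATP (1.25 mM final); secreted IL-1B measured by AlphaLISA after 16 hr, decreased signal indicating inhibition.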
HT1080NT lethal = qHTS for induction of synthetic lethality in tumor cells producing 2HG: qHTS for the HT-1080-NT fibrosarcoma cell line. HT-1080-NT fibrosarcoma viability, CellTiter-Glo ATP luminescence, 48 h. Potency, µM (series often up to 46.1 µM), for the others: top-dose activity, negative = less viability, most hits filed as cytotoxic. 360,000 compounds, 1.6% hits;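 note: NT is the 2HG producing partner of a matched IDH1 knockdown line; potency is the fitted concentration of half-maximal effect; 0% = DMSO-treated cells and -100% = media-only wells without cells; nearly all actives have a fitted effect of over 55% in size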
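750 cells/well, RPMI + 5% FBS; 2 h settle, compound pin-transfer, 48 h at 37 degrees C. CellTiter-Glo 10 min RT, luminescence. Normalized to DMSO and media-only wells.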
HT1080 IDH1KD tx = qHTS for induction of synthetic lethality in tumor cells producing 2HG: qHTS for the HT-1080-IDH1KD cell line | 360,000 compounds, 2% hits | Potency, µM (titrated, usually from 46.1 µM), without a hit: at the highest dose activity, negative = toxicity, hits mostly cytotoxic | HT-1080 IDH1 knockdown viability, ATP luminescence, 48 h;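 note: potency is the fitted concentration of half-maximal effect; 0% = DMSO wells and -100% = cell-free medium wells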
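HT-1080-IDH1KD cells (IDH1 knocked down), 750/well in RPMI with 5% FBS, treated with compound 48 h at 37 degrees C. Viability by CellTiter-Glo luminescence, normalised to DMSO and no-cell wells; concentration-response curves classed.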
DT40 TDP1 no CPT = qHTS for Inhibitors of human tyrosyl-DNA phosphodiesterase 1 (TDP1): qHTS in cells in absence of CPT | Potency, µM (doses to about 46.2 µM), inactives show at the highest dose activity change, negative = growth inhibition, usual class: inhibitors | AID 686978, 2013 | 420,000 compounds, 15% hits | DT40 Tdp1-/- hTDP1 cells, no CPT, ATP luminescence, 48 h; note: potency is the fitted concentration of half-maximal effect; nearly all actives have a fitted effect of over 55% in size
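A cellular qHTS used chicken DT40 cells lacking endogenous Tdp1 but carrying stably transfected human TDP1. Compounds were applied without camptothecin, and cell growth kinetics were judged by ATP-dependent luminescence after ≥48 hr.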
DT40 TDP1 CPT = qHTS for Inhibitors of human tyrosyl-DNA phosphodiesterase 1 (TDP1): qHTS in cells in presence of CPT | Potency, µM (series often up to 46.2 µM), for the others: top-dose activity change, negative = growth inhibition, usual class: inhibitors | AID 686979, 2013 | 420,000 compounds, 12% hits | chicken DT40 Tdp1-/-;hTDP1 cells + 20 nM CPT, ATP luminescence, 48 h; note: potency is the fitted concentration of half-maximal effect; nearly all actives have a fitted effect of over 55% in size
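Cell growth measured by CellTiter-Glo luminescence after a minimum 48 h, 37 C compound exposure with 20 nM CPT in Tdp1-knockout DT40 cells stably expressing hTDP1, seeded 400/well; qHTS titration format.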
An asterisk follows results filed as active; i = inactive; ? = inconclusive; · = not tested or not shown. Unless noted, calls come from the whole dose curve; as a rule, active = well fitted curve in the direction sought with a large enough effect; inconclusive = small, poorly fitted or top-dose-only effect, or another doubt; inactive = no such curve, though single readings can be large; an effect the other way counts as inactive or inconclusive. Unless noted, % is set by controls: 0 for no effect and ±100 for the full control effect.

SMILES	IL1B secr inh	HT1080NT lethal	HT1080 IDH1KD tx	DT40 TDP1 no CPT	DT40 TDP1 CPT
CCn1cc2nc(SCC(=O)Nc3ccc(OC)c(OC)c3)n(Cc3ccc(Cl)cc3)c(=O)c2n1	·	·	·	?	18µM*
Cc1ccc(C(=O)Cn2c(C(=O)/C=C/c3ccccc3)nc3ccccc32)cc1	?	?	?	16µM*	16µM*
COc1ccccc1CNC(=O)C1CC2Cn3c(nc4cc5ccccc5cc43)C2N1C (stereo unspecified)	45	0%	1%	?	-52%
Cc1cccc(C(=O)NC2CC3CCCC(C2)N3C(=O)Nc2ccccc2)c1 (stereo unspecified)	6	-9%	2%	?	-30%
O=C1CCSC2(C(=O)N(Cc3ccc(F)cc3)c3ccccc32)N1c1ccc(F)c(F)c1 (stereo unspecified)	·	·	·	10µM*	7.3µM*
N/C(CN1CCSCC1)=N\OCc1c(F)cccc1Cl	·	19%	17%	-2%	5%
CC1CCc2c(sc(NC(=O)COc3ccccc3)c2C(=O)Nc2ccccc2Cl)C1 (stereo unspecified)	·	·	·	-19%	4%
O=C(c1ccc(NS(=O)(=O)c2ccc(Cl)c(Cl)c2)cc1)N1CCOCC1	18	0%	-3%	-15%	3%
CC1CN(C(=O)CCC(=O)NCc2ccccc2)c2ccccc2S1 (stereo unspecified)	-6	12%	1%	-6%	-7%
CC(O)(c1cccc(F)c1)c1nc(-c2cccc3cccnc23)cs1 (stereo unspecified)	-13	?	?	26µM*	?
Cn1c(=O)c2c(nc(NC3CCCCC3)n2CC(O)COc2ccccc2)n(C)c1=O (stereo unspecified)	-5	-2%	-7%	23µM*	?
Cc1ccc(Cn2cnc3ccccc32)cc1C	3	-8%	-30%	16µM*	13µM*
CC1(C)CC2CC(C)(CN2C(=O)c2ccccc2)C1 (stereo unspecified)	25	2%	1%	-23%	16µM*
CCC(=O)c1cn(CC(=O)Nc2ccccc2F)c2ccccc12	6	1%	-4%	-16%	-1%
Cc1ccccc1-c1nc(NC2CCNCC2)c2ccccc2n1	·	·	·	12µM*	13µM*
N#CCC(=O)N/N=C1\CCCCC1C1CCCCC1 (stereo unspecified)	14	5%	-1%	-5%	14%
O=C1NC2(C=Cc3c(ccc4ccccc34)O2)Oc2ccccc21 (stereo unspecified)	-5	-15%	?	23µM*	23µM*
c1ccc(-c2n[nH]c(-c3ccccn3)n2)nc1	-10	-6%	?	-19%	?
Cn1c2ccc(F)cc2c2nnc(SCCN3CCOCC3)nc21	8	-7%	-4%	-16%	1%
O=C(Cn1nnc2ccccc2c1=O)NCc1ccco1	-5	-2%	-1%	-11%	-28%
CCNc1ncc2nc(-c3ccc(Cl)cc3)c(=O)n(-c3ccc(OC)cc3)c2n1	·	·	·	13µM*	?
O=C(CCS(=O)(=O)c1cc(Br)cc2c1N(C(=O)C1CC1)CC2)NCc1ccco1	-20	11%	8%	?	-23%
Cc1csc(SCC(=O)Nc2cc(F)ccc2C)n1	17	11%	6%	?	-22%
CC(c1ccccc1)N1CCn2c(nc3cc(NS(C)(=O)=O)ccc32)C1 (stereo unspecified)	103	1%	-15%	?	1%
COc1ccc(CN(C(=O)c2oc3ccc(F)cc3c2C)C2CCS(=O)(=O)C2)cc1 (stereo unspecified)	i	0%	-13%	?	?
SMILES	IL1B secr inh	HT1080NT lethal	HT1080 IDH1KD tx	DT40 TDP1 no CPT	DT40 TDP1 CPT
COc1ccc(CCC(=O)NCCS(=O)(=O)N2CCN(c3ccccc3OC)CC2)cc1	20	5%	-2%	18µM*	21µM*
COCCn1c(C)cc(C(=O)CSc2nc3ccccc3c(=O)[nH]2)c1C	8	-9%	?	15µM*	16µM*
COc1ccc(-c2oc3ncnc(NCCCN4CCOCC4)c3c2-c2ccc(OC)cc2)cc1	?	?	?	18µM*	?
Cc1ccc(NC(=O)COC(=O)CN2C(=O)NC3(CCCC3)C2=O)cc1F	-10	-5%	-1%	-7%	-6%
Cc1ccc(NC(=O)CSc2nc3ccccc3c3nc4ccccc4n23)cc1	44	0.4µM*	0.28µM*	0.58µM*	0.65µM*
COc1ccc(N/C=C/C(=O)c2ccccc2)cc1	-3	-24%	-21%	?	-18%
COc1cccc(Nc2ncc3nc(C)c(=O)n(CCC#N)c3n2)c1	·	·	·	0.92µM*	0.23µM*
COc1ccc(OC)c(C(=O)/C=C/c2cccnc2)c1	-98*	21µM*	?	12µM*	?
c1ccc(-n2nnnc2Oc2cccc3cccnc23)cc1	3	7.9µM*	?	-6%	-15%
CCCCCN=Cc1c(C)[nH]n(-c2nc3ccccc3s2)c1=O	-20	11µM*	5µM*	4.6µM*	2.1µM*
Oc1ccc(N=Nc2c(O)ccc3ccccc23)cc1	-51*	11µM*	?	?	18µM*
CCN(CC)C(=O)Cn1c(=O)n(CCCCCC(=O)NCc2ccccc2)c(=O)c2sccc21	·	·	·	-18%	-4%
Cc1ccc(CC(=O)N2CCN(c3ccc([N+](=O)[O-])cc3)CC2)cc1	·	-24%	?	7.3µM*	?
COCCNC(=S)N1CCC2CC1c1cc(-c3ccc4c(c3)OCO4)ccc12 (stereo unspecified)	68	?	?	?	16µM*
CCCOc1ccc(C(=O)CCC(=O)NNC(=O)c2cccs2)cc1	32	3%	12%	24%	-1%
Cc1cccc(-c2oc3ccc(-c4ccc5c(c4)OCO5)cc3c2/C=C/c2ccc(N)cc2)c1	23	?	0%	-11%	9%
Cc1c(Cl)cccc1NC(=O)c1ncoc1-c1ccco1	·	·	·	-29%	?
Cc1ccc(S(=O)(=O)CCNC(=O)Cc2ccc(Cl)cc2)cc1	-11	9%	-2%	-14%	24%
COc1ccc2oc(C(=O)Nc3nc(-c4ccccn4)cs3)c(C)c2c1	28	-28%	?	5.8µM*	5.8µM*
COC(=O)Cc1ccc(NC(=S)NCc2ccccc2OC)cc1	10	15%	16%	?	?
O=C(CCCSc1nc2ccccc2[nH]1)NC1CCCCC1	7	-3%	-3%	29µM*	?
